In PubChem BioAssay (NCATS):
Where “and” joins values, the source holds several entries; their conditions need not be identical. Equal values may be shown once. Results filed as inconclusive are left out. Calls of active or inactive are those of the source. Unless noted, calls come from the whole dose curve; as a rule, active = well fitted curve in the direction sought with a large enough effect; inconclusive = small, poorly fitted or top-dose-only effect, or another doubt; inactive = no such curve, though single readings can be large; an effect the other way counts as inactive or inconclusive.

Assays:
[1] = Cell Viability - BJ (AID 421; calls by dose curve;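 note: potency is the fitted concentration of half-maximal effect; cells exposed to compound for 40 hours at 37 °C before readout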); settings: BJ fibroblast viability, qHTS
Method in brief: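 Luminescent ATP signal (CellTiter-Glo, 20 min at room temperature) served as the read-out of viable BJ cells after 40 hours of compound treatment. Responses were scaled between DMSO and 100 uM tamoxifen, and AC50 values were obtained by Hill modeling.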

[2] = Cell Viability - HepG2 (AID 433; calls by dose curve;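 note: potency is the fitted concentration of half-maximal effect; potency for ATP loss meaning cytotoxicity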); settings: qHTS
Method in brief: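 HepG2 hepatocellular carcinoma cells (1500/well) were treated with compounds for 40 h at 37 °C in complete medium; intracellular ATP was read by CellTiter-Glo luminescence. Data were normalized to DMSO and 100 uM tamoxifen, and AC50 came from Hill fits.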

[3] = Cell Viability - MRC5 (AID 434; calls by dose curve;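 note: potency is the fitted concentration of half-maximal effect; potency reflects cytotoxicity seen as loss of intracellular ATP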); settings: MRC5 lung fibroblast viability, qHTS
Method in brief: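 qHTS cytotoxicity in human lung fibroblast MRC5 cells; 40 hr treatment, 37 °C; cellular ATP by luciferase luminescence; DMSO = 0%, 100 uM tamoxifen = 100% inhibition; Hill-fit AC50.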

[4] = Cell Viability - SK-N-SH (AID 435; calls by dose curve;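 note: potency is the fitted concentration of half-maximal effect; compound exposure lasted 40 h at 37 °C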); settings: SK-N-SH neuroblastoma cell viability qHTS
Method in brief: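 SK-N-SH human neuroblastoma cells (1500/well) were exposed to compounds in complete medium for 40 h at 37 °C, and intracellular ATP was then measured by CellTiter-Glo luminescence. AC50 was taken from Hill fits, normalized to DMSO and 100 uM tamoxifen.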

[5] = target: Mitogen-activated protein kinase 10 (Mus musculus) (UniProt Q61831); assay: JNK3 AlphaScreen Assay (AID 530; active = well fitted curve in either direction with a large enough effect, not every such curve was filed as active;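 note: kinase came from lysate of stimulated human HepG2 cells; signal reports phosphorylation of biotinylated GST-cJun 1-79 at Ser73 with 10 µM ATP; % is set by controls: 0 for no effect and ±100 for the full control effect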); settings: JNK3 lysate, c-Jun phosphorylation; series mostly up to 57.1 µM
Method in brief: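 Compound titrations were preincubated 15 minutes at room temperature with substrate, antibody and pre-activated JNK3-containing HepG2 lysate. Reactions were started with 10 uM ATP and stopped with EDTA-containing bead buffer for AlphaScreen detection.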

[6] = Cell Viability - N2a (AID 540); settings: N2a mouse neuroblastoma cell viability; at 92.2 µM (top of the series);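 note: plate controls were DMSO alone for no effect and tamoxifen control for full effect; nearly all actives have a fitted effect of over 45% in size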
Method in brief: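 Luminescent ATP signal (CellTiter-Glo, 20 min at room temperature) served as the viability read-out after N2a cells were treated with compounds for 40 hours at 37 °C. Concentration-response data were fitted to the Hill equation for AC50.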

[7] = Cell Viability - HUV-EC-C (AID 542); settings: HUV-EC-C endothelial cell viability, qHTS; series mostly up to 92.2 µM; note: % is set by controls: 0 for no effect and ±100 for the full control effect; nearly all actives have a fitted effect of over 35% in size
Method in brief: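 qHTS cytotoxicity: HUV-EC-C, 1000 cells/well, 5 hr settle, compound 40 hr 37 °C, CellTiter-Glo, luminescence. AC50 via Hill equation.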

[8] = Cell Viability - SH-SY5Y (AID 544); settings: SH-SY5Y neuroblastoma cell viability; viability change, negative = cytotoxic: at 92.2 µM (top of the series); note: nearly all actives have a fitted effect of over 55% in size
Method in brief: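 Luminescent ATP read-out (CellTiter-Glo) measures loss of viable SH-SY5Y neuroblastoma cells after 40 hr compound exposure at 37 °C. AC50 values derive from standard Hill modelling of qHTS concentration-response data.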

[9] = Cell Viability - Renal Proximal Tubule (AID 545); settings: renal proximal tubule cells viability; at 91.7 µM (top of the series), primary cells of rat origin unless noted; note: nearly all actives have a fitted effect of over 40% in size
Method in brief: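 Primary rat renal proximal tubule cells (1000/well) were treated with compounds for 40 hr at 37 °C in complete medium. Intracellular ATP was measured by CellTiter-Glo luminescence, and AC50 values came from Hill-equation fits of concentration-response data.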

[10] = Cell Viability - Mesenchymal (AID 546); settings: mesenchymal cells viability, qHTS; series mostly up to 91.7 µM;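 note: cells exposed to compound for 40 hours before reading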
Method in brief: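 AC50 values reflect the drop in intracellular ATP in a human kidney mesenchymal line derived from normal glomeruli. Treatment lasts 40 hr at 37 °C in complete medium, and the signal comes from CellTiter-Glo luminescence.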

[11] = Cellular Toxicity (caspase-3) Jurkat (AID 655); settings: Jurkat caspase-3 activation, luminescence, DMSO = 0%, tamoxifen = 100%; at 92.2 µM (top of the series);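 note: cells exposed to compound for 16 h at 37 °C before reading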
Method in brief: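 Jurkat cells (5000/well) in complete medium were treated with compounds for 16 hr at 37 °C, then Caspase-Glo 3/7 luminescence was read after 20 min at room temperature. Data normalized to DMSO (basal) and 100 uM tamoxifen (100%); AC50 from Hill fit.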

[12] = Cellular Toxicity (caspase-3) SHSY5Y (AID 657); settings: SH-SY5Y caspase-3 activation, DMSO zero, 10 µM staurosporine = 100%; series mostly up to 91.7 µM;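 note: cells exposed to compound for 16 hours at 37 °C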
Method in brief: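 SH-SY5Y human neuroblastoma cells (1500/well) were treated with compounds for 16 h at 37 °C, then Caspase-Glo 3/7 luminescence was read after 1 h at room temperature. Data normalized to DMSO and 10 uM staurosporine; AC50 from Hill fits.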

[13] = Cellular Toxicity (caspase-3) BJ (AID 658); settings: BJ fibroblasts, luminescence, normalized: DMSO 0%, staurosporine 100%; series mostly up to 91.7 µM;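 note: cells exposed to compound for 16 hours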
Method in brief: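 Readout: Caspase-Glo 3/7 luminescence increase in BJ cells after 16 hr treatment at 37 °C. Staurosporine and tamoxifen served as positive controls; AC50 values came from Hill modelling of data normalized to DMSO and 10 uM staurosporine.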

[14] = Cellular Toxicity (caspase-3) MRC-5 (AID 659); settings: MRC-5 cells, luminescence, normalized: DMSO 0%, 10 µM staurosporine 100%; series mostly up to 91.7 µM
Method in brief: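 Concentration-dependent caspase 3/7 activation is measured in human normal lung fibroblasts (MRC-5) following 16-hour treatment. AC50 values come from standard Hill-equation modeling of luminescence normalized to DMSO and 10 uM staurosporine.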

[15] = Cellular Toxicity (caspase-3) Mesangial (AID 660); settings: mesangial cells, normalized: DMSO 0%, 100 µM tamoxifen 100%; series mostly up to 91.7 µM;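 note: combined caspase 3 and 7 activity read by Caspase-Glo luminescence; cells exposed to compound for 16 h before the caspase read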
Method in brief: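 Mesangial cells, 1000/well, 5 h settle at 37 °C; compound 16 h, 37 °C; Caspase-Glo 3/7 reagent 20 min RT; luminescence. Norm.: DMSO = 0%, tamoxifen 100 uM = 100%. AC50, Hill fit.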

[16] = Cellular Toxicity (caspase-3) SK-N-SH (AID 661); settings: SK-N-SH caspase-3 activation, qHTS, DMSO as zero, staurosporine as full; series mostly up to 91.7 µM;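 note: cells exposed to compound for 16 hours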
Method in brief: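 Human neuroblastoma SK-N-SH, 1500 cells/well, 5 hr pre-incubation, then compound 16 hr, 37 °C. Caspase-Glo 3/7 reagent, 1 hr RT, luminescence. Norm. to DMSO/10 uM staurosporine; Hill-fit AC50.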

[17] = Cellular Toxicity (caspase-3) Renal Proximal Tubule (AID 667); settings: renal proximal tubule cells; at 91.7 µM (top of the series), primary cells freshly taken from rat, solvent-only wells 0%, staurosporine 100% unless noted;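 note: cells exposed to compound for 16 hours at 37 °C before detection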
Method in brief: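 Primary rat proximal tubule cells, 1000/well, 5 h plating at 37 °C, then compound 16 h at 37 °C. Caspase-Glo 3/7 reagent, 1 h RT, luminescence. Normalized to DMSO (basal) and 10 uM staurosporine (100%); Hill-fit AC50.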

[18] = qHTS Assay for Identification of Small Molecule Inducers of Hypoxia Response (AID 2120; active = well fitted curve in the direction sought with a large enough effect in the signal ratio, with a control signal flat, not every such curve was filed as active; the % refers to the signal ratio; note: 0% is about no effect); settings: hypoxia response reporter cells, beta-lactamase ratio readout; series mostly up to 104 µM
Method in brief: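 ME-180 HRE-bla cells plated in Opti-MEM/0.5% dialyzed FBS, rested 4-5 h, then dosed with compound titrations by pin tool. After 17 h at 37 degrees C, CCF4 dye loaded 2.5 h at RT; 460/530 nm ratio gave %Activity and AC50.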

[19] = qHTS assay for small molecule disruptors of the mitochondrial membrane potential - 5 hr assay (AID 651755; calls by dose curve; note: % is set by controls: 0 for no effect and ±100 for the full control effect; nearly all actives have a fitted effect of over 40% in size); settings: JC-1-type ratio dye; series mostly up to 92.2 µM
Method in brief: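 HepG2, 2,000 cells/well, overnight attach; cpd or DMSO 5 hr, 37C/5% CO2; Mito-MPS 30 min 37C; fluor 490/535 + 540/590 nm.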

[20] = target: Peroxisome proliferator-activated receptor alpha (Homo sapiens) (UniProt Q07869); assay: qHTS assay for small molecule agonists of the peroxisome proliferator-activated receptor alpha (PPARalpha) signaling pathway (AID 651778); settings: PathHunter PPARalpha complementation, chemiluminescence, 6 h; stronger effect = higher value; note: % of control where 0% means no effect
Chain of Peroxisome proliferator-activated receptor alpha (Homo sapiens) (Q07869 whole entry, looked up): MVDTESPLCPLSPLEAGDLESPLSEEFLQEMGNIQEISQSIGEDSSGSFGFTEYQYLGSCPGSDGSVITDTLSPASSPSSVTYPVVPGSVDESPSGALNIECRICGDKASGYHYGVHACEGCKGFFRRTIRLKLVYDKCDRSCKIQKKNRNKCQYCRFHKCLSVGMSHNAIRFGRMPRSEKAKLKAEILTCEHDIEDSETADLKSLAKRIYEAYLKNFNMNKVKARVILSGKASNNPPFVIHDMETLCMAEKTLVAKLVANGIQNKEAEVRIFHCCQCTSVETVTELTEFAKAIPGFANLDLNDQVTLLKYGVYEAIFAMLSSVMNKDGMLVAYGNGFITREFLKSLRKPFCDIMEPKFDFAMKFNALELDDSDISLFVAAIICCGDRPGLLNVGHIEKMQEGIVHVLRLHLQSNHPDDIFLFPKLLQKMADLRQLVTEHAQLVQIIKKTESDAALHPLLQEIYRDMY
Method in brief: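 Chemiluminescence from complemented enzyme reported PPARalpha activation in cells after 6 hr of compound treatment at 37 C. The detection reagent was incubated for 60 min at room temperature, and compounds were scored as agonists.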

Nc1ccc(Br)cc1
inactive: Potency [1] > 92 µM | Potency [2] > 92 µM | Potency [3] > 92 µM | Potency [4] > 92 µM | outcome [5] | activity change, negative = cytotoxicity [6] -2.5% | Potency [7] | Potency [8] | activity change, negative = cytotoxicity [9] -3.48% | outcome [10] | caspase-3 activation [11] 5.03% | outcome [12] | outcome [13] | outcome [14] | outcome [15] | outcome [16] | caspase-3 activation [17] -0.502% | outcome [18] | Potency [19] | max response [20] -1.52%

CCCC(=O)Cl
inactive: Potency [1] > 92 µM | Potency [2] > 92 µM | Potency [3] > 92 µM | Potency [4] > 92 µM | outcome [5] | activity change, negative = cytotoxicity [6] 1.63% | Potency [7] | Potency [8] | activity change, negative = cytotoxicity [9] 0.416% | outcome [10] | caspase-3 activation [11] -0.695% | outcome [12] | outcome [13] | outcome [14] | outcome [15] | outcome [16] | caspase-3 activation [17] 6.16% | outcome [18] | Potency [19] | max response [20] -5.49%

c1ccc2c(c1)CCCC2
inactive: Potency [1] > 92 µM | Potency [2] > 92 µM | Potency [3] > 92 µM | Potency [4] > 92 µM | outcome [5] | activity change, negative = cytotoxicity [6] 9.97% | Potency [7] | Potency [8] | activity change, negative = cytotoxicity [9] -0.896% | outcome [10] | caspase-3 activation [11] -0.484% | outcome [12] | outcome [13] | outcome [14] | outcome [15] | outcome [16] | caspase-3 activation [17] -4.18% | outcome [18] | Potency [19] | max response [20] -0.424%

C=CC(=O)OCC
inactive: Potency [1] > 92 µM | Potency [2] > 92 µM | Potency [3] > 92 µM | Potency [4] > 92 µM | outcome [5] | activity change, negative = cytotoxicity [6] -4.3% | Potency [7] | Potency [8] | activity change, negative = cytotoxicity [9] 0.0849% | outcome [10] | caspase-3 activation [11] -0.667% | outcome [12] | outcome [13] | outcome [14] | outcome [15] | outcome [16] | caspase-3 activation [17] -0.996% | outcome [18] | Potency [19] | max response [20] -5.18%

Cc1cccc([N+](=O)[O-])c1
inactive: Potency [1] > 92 µM | Potency [2] > 92 µM | Potency [3] > 92 µM | Potency [4] > 92 µM | outcome [5] | activity change, negative = cytotoxicity [6] -15.4% | Potency [7] | Potency [8] | activity change, negative = cytotoxicity [9] -7.28% | outcome [10] | caspase-3 activation [11] -1.23% | outcome [12] | outcome [13] | outcome [14] | outcome [15] | outcome [16] | caspase-3 activation [17] 5.52% | outcome [18] | Potency [19] | max response [20] -3.99% and -0.65%
